These results are taken from PubChem BioAssay (NCI).

About 83,000 compounds went through this panel and 20% of them were active in at least one assay; those are over-represented in the sample as a whole.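 Each cell line was grown in a 96-well plate and treated with one concentration of compound for 48 hours. Values below 10 were considered active.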 Unmarked numbers belong to inactive results. Active and inactive are the calls of the source.

Assay in all cases: NCI-60 one-dose screen, 48 h (100 = growth as untreated, 0 = no growth, -100 = all killed)
Conditions in all cases: 10 µM unless noted

Experiment [1] concerns SR leukemia.
The subject of experiment [2] is RPMI-8226 leukemia.
The test system of experiment [3] is OVCAR-8 ovarian.
In experiment [4] the test system is OVCAR-5 ovarian.
Experiment [5] relates to OVCAR-4 ovarian.
The subject of experiment [6] is SK-OV-3 ovarian.
The subject of experiment [7] is IGROV1 ovarian.
Experiment [8] deals with OVCAR-3 ovarian.
For experiment [9], the system named is HS 578T breast.
In experiment [10] the test system is NCI/ADR-RES ovarian.
Experiment [11] deals with T-47D breast.
The test system of experiment [12] is BT-549 breast.
The test system of experiment [13] is MDA-MB-435 melanoma.
The test system of experiment [14] is SW-620 colon.
Experiment [15] deals with MCF7 breast.
For experiment [16], the system named is HCT-116 colon.
For experiment [17], the system named is HCC-2998 colon.
Experiment [18] relates to KM12 colon.
Experiment [19] concerns MDA-MB-468 breast.

In the case of `COc1ccc(Cc2nn(CC(=O)N/N=C/c3ccc(F)cc3)c(=O)c3c(C)noc23)cc1`, the growth in experiment [1] was 53.2%; in [2], 64.7%; in experiment [3], 38.6%; in experiment [4] it was 55%; in [5], -35.8% (active); in experiment [6], -72.1% (active). Besides, the growth in experiment [7] is 39.7%; in experiment [8], 47%; in [9] it was 23.1%; in experiment [10], 38.4%; in [11], -14.1% (active); in [12], 43.2%. In addition, the growth in experiment [13] is 48.1%; in [14] it was 61.4%; in experiment [15], 56.5%; in experiment [16], 5.98% (active); in experiment [17] it was 39.3%; in experiment [18] it was 73.1%. The growth in experiment [19] was 63.2%.

Consider `CCCCSc1nc(Nc2ccc(S(N)(=O)=O)cc2)c(C#N)c(-c2cc(OC)c(OC)c(OC)c2)n1`, for which the growth in experiment [1] was 8.85% (active); in experiment [2], 10.7%; in experiment [3], 31.5%; in experiment [4], 53.7%; in experiment [5], 40.2%; in experiment [6] it was 105%. The growth in [7] is 46.8%; in [8] it was 49.8%; in experiment [9], 67.8%; in [10] it was 32.5%; in experiment [11], 15.2%; in experiment [12], 44.3%. For the same molecule, the growth is 33% in [13]; 48.6% in experiment [14]; 21.8% in experiment [16]; 65% in [17]; 26.6% in [18]; 61.2% in [19].

For the molecule `Cc1ccc(C(=O)C(c2c[nH]c3ccccc23)c2c[nH]c3ccccc23)cc1`, the growth in experiment [1] was -6.82% (active); in experiment [2] it was -2.33% (active); in experiment [3] it was 44.2%; in experiment [4] it was 46.7%; in experiment [5], 43.7%; in experiment [6], 94%. The growth in experiment [7] was 35.8%; in experiment [8] it was 29.2%; in experiment [9], 83.2%; in experiment [10], 24.8%; in [11] it was 45.7%; in experiment [12], 69.1%. The growth in experiment [13] was 19.4%; in [14], 0.879% (active); in experiment [15] it was 9.47% (active); in [17], 4.87% (active); in [18], 26.1%; in [19], 26%.

Consider `CC1(c2cc3cc(Cl)ccc3oc2=O)NC(=O)c2c(/C=C/C(=O)OC3CC4CCC3(C)C4(C)C)cccc2N1` (stereo unspecified), for which the growth in experiment [1] is 42.2%; in experiment [2], 22%; in [3], 70.4%; in [4], 80.6%; in experiment [5], 54.4%; in experiment [6] it was 66.1%. Besides, the growth in experiment [7] is 76.1%; in experiment [8] it was 69%; in experiment [9] it was 72.8%; in experiment [10] it was 64%; in experiment [11], 24.4%; in experiment [12], 59.3%. Moreover, the growth in [13] is 81%; in experiment [14], 73%; in [15], 37.4%; in experiment [16] it was 40.4%; in [17], 82.6%; in experiment [18], 64.8%. For the same molecule, the growth in experiment [19] was -6.79% (active).

As for `O=C(COc1ccc(NC(=O)Nc2ccccc2)cc1)N=Nc1c(O)[nH]c2ccc([N+](=O)[O-])cc12`, the growth in [1] is 19.1%; in experiment [2], 53.9%; in [3] it was -30.5% (active); in experiment [4], 61.2%; in [5] it was 7.38% (active); in [6], 56.7%. The growth is 22.5% in experiment [7]; -76.9% (active) in experiment [8]; -8.84% (active) in experiment [9]; 113% in experiment [10]; -43.7% (active) in [11]; -42.6% (active) in [12]. Also, the growth in [13] is -18.3% (active); in experiment [14], 4.08% (active); in experiment [15] it was -2.45% (active); in experiment [17], -47.9% (active); in [18], -62% (active); in [19] it was -69.7% (active).

Take `Cn1cc(NC(=O)c2cc(NC(=O)c3ccc(C#Cc4ccccc4)cc3)cn2C)cc1C(=O)NCCCN1CCOCC1`: the growth in experiment [1] is -34.3% (active); in experiment [2] it was -42.6% (active); in experiment [3], 38.9%; in experiment [4], 83.2%; in experiment [5] it was 63%; in [6] it was 83.2%. Also, the growth was 66.8% in experiment [7]; 46% in experiment [8]; 95.9% in experiment [9]; 90% in experiment [10]; 73.5% in experiment [12]; -56.6% (active) in experiment [13]. Also, the growth in experiment [14] is -44.3% (active); in [15] it was -93.1% (active); in [16], -87.3% (active); in experiment [17], -56% (active); in experiment [18], 3.14% (active); in experiment [19] it was -69.7% (active).

In the case of `CCCSc1nc(Nc2ccc(S(N)(=O)=O)cc2)c(C#N)c(-c2ccc(Cl)cc2)n1`, the growth in experiment [1] is 18.5%; in experiment [2], 11.2%; in [3], 15.2%; in [4], 61.1%; in experiment [5] it was 7.47% (active); in experiment [6], -32.6% (active). Further, the growth is 43% in [7]; 31.7% in [8]; 12.5% in experiment [9]; 26.8% in experiment [10]; 86.5% in [11]; 77.7% in experiment [12]. Further, the growth in experiment [13] is 48%; in experiment [14], 37.6%; in experiment [16], -67.1% (active); in experiment [17], 8.65% (active); in [18] it was 41.7%; in experiment [19] it was 17.3%.

As to `COc1ccc(-c2ccnc(SCc3cc4ccccc4[nH]c3=O)n2)cc1`, the growth is 14.9% in experiment [1]; 65.5% in experiment [2]; 56.3% in experiment [3]; 82.1% in experiment [4]; 41.5% in [5]; 82.4% in [6]. The growth was 75% in experiment [7]; 81.6% in experiment [8]; 48.2% in experiment [9]; 26.9% in [10]; 70.2% in experiment [11]; 29.7% in [12]. Also, the growth in [13] was 1.7% (active); in [14] it was 35.1%; in [16], 31%; in experiment [17], 59.6%; in experiment [18] it was 57.3%; in experiment [19], 6.26% (active).
